Values joined by “and” are separate entries in the source; they are usually repeats but may differ in a detail not shown here. Equal values may be shown once. Out of some 260,000 compounds screened, about 1,500 (0.58%) were called active. About 5% were inconclusive and are not listed.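 How the source made its calls: active means inhibition above a set limit at one or more doses, reproduced on every date tested; inconclusive means results disagree between test dates, or hit never tested in dose response; inactive means the rest.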 These entries were drawn from the full list. Results with a measured potency or affinity are listed apart.
biological target: Virion infectivity factor (Human immunodeficiency virus type 1 group M subtype B (isolate BH10)) + Virion infectivity factor (Human immunodeficiency virus type 1 group M subtype B (isolate BRU/LAI)) + Virion infectivity factor (Human immunodeficiency virus type 1 group M subtype B (isolate PCV12)) + Virion infectivity factor (Human immunodeficiency virus type 1 group M subtype B (isolate HXB2)) + DNA dC->dU-editing enzyme APOBEC-3G (Homo sapiens) (UniProt P69720+P69721+P69722+P69723+Q9HC16); test: HIV-1 Vif–A3G interaction blockers – biochemical, TR-FRET, GST-Vif 1-94, biotin-A3G peptide, dose response retest, primary screen (AID 1117319); details: TR-FRET GST-Vif / biotin-A3G peptide binding; active compounds read high;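 further: Vif residues 1-94 fused to GST binding biotinylated APOBEC3G peptide 110-148; 0% = full assay without inhibitor and 100% = GST in place of GST-Vif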

inhibition, inactive:
COc1ccc(OCC(=O)Nc2ccc(OC)c(S(=O)(=O)N3CCCCC3)c2)cc1 -0.4%
N#CC1=C(S)N=C(N)C(c2nc(-c3ccccc3)cs2)C12CCCCC2 (stereo not drawn) 13.7%
CCOC(=O)c1ccc(NC(=O)CSc2nnc(Cn3c(=O)sc4ccccc43)n2C)cc1 -11.7%
O=C(CN(C(=O)CNS(=O)(=O)c1ccc(F)cc1)C1CCCC1)NCc1ccco1 -8.82%
COC(=O)Cn1cnc2c(nnn2-c2ccc(OC)cc2)c1=O -8.1%
O=C(/C=N/O)NCc1cccnc1 -3.6%
O=C(N=C1SC2CS(=O)(=O)CC2N1c1ccc(Br)cc1)C1CCCO1 (stereo not drawn) 2.67%
NC(=O)CN1C(=O)/C(=c2\sc3nc(=O)c(Cc4ccccc4)nn3c2=O)c2ccccc21 -13.2%
COC(=O)c1cc(Br)c(=O)n(CC(C)C)c1 4.6%
CC(C)c1cc(C(=O)OCC(=O)NC2CC2)c(O)c(C(C)C)c1 1.52%
COC(=O)c1ccc(N2CCCCC2)c(N)c1 24.1%
Nc1cc(C(=O)O)ccc1N1CCCCCC1 8.01%
NC(=O)c1cc(N)ccc1N1CCCCC1 -6.02%
CC1CCCCN1c1ccc(N)cc1C(N)=O (stereo not drawn) 0.06%
Cc1cccc(NC(=O)C2SC(=Nc3c(C)cccc3C)C(C(=O)N3CCOCC3)=C2N)c1 (stereo not drawn) 13.6%
N#Cc1ccccc1CN1C(=O)NC(Cc2c[nH]c3ccccc23)C1=O (stereo not drawn) -3.01%
COc1ccc(/C=N/NC(=O)c2ccc3c(c2)OCO3)cc1 -0.02%
COc1ccc(C(=O)N/N=C/c2ccc(SC)cc2)cc1 -0.44%
CSCCC(NC(=O)c1ccccc1)C(=O)N/N=C(\C)c1ccccc1 (stereo not drawn) -5.06%
Nc1cccc(Nc2ccccc2)c1 1.33%
Cc1ccc(Nc2ccc(C(=O)O)cc2N)cc1 15%
Cc1ccc(NS(=O)(=O)c2cc(N)ccc2Cl)c(C)c1 28.9%
Nc1cc(C(=O)O)ccc1Nc1ccccc1 13%
Cc1ccc(-n2cc(-c3ccccc3)c3c(NN4CCOCC4)ncnc32)cc1 21%
COc1cc2nc(N(CCN(C)C)C(=O)c3ccc4ccccc4c3)sc2cc1OC -3.84%
O=C1COc2ccc(C(=O)COC(=O)Cc3ccc(F)cc3)cc2N1 -9.09%
Nc1c(C(=O)OCC(=O)Nc2ccc(Cl)cc2[N+](=O)[O-])[nH]c(=O)[nH]c1=O -3.88%
CCc1cc2cccc(C)c2nc1SCC(=O)N1CCN(C(=O)c2ccco2)CC1 5.89% and -1.51%
CCc1cc2cc(C)ccc2nc1SCC(=O)N1CCN(C(=O)c2ccco2)CC1 3.37%
Cc1cccc(N2CCN(C(=O)c3ccccc3NC(=O)C3=CSCCO3)CC2C)c1 (stereo not drawn) 0.87%
Cc1cc(=O)[nH]c2c3ccccc3nn12 -4.45%
CCOc1ccc(C2C(C(=O)OC)=C(C)N=C3SCCC(=O)N32)cc1OCC (stereo not drawn) -1.89%
CC(C)C(NCc1c(Cl)cccc1Cl)C(=O)O (stereo not drawn) -1.01%
COn1c(-c2ccccc2)nc2c1CCc1c-2no[n+]1[O-] 3.61%
c1ccc(COn2c(-c3ccccc3)nc3c2CCc2nonc2-3)cc1 -7.03%
Cc1c(C(=O)O)oc2c1C(=O)CC(C)(C)C2 -2.53%
CC1CC(C)CN(CC(C)(C)NS(=O)(=O)c2ccccc2)C1 (stereo not drawn) 17.8%
O=C1C2C3C=CC(CC3)C2C(=O)N1c1ccc(Cl)cc1 (stereo not drawn) 1.42%
CCN(CC)C(=O)[C@H]1C[C@H](CC(=O)NC(C)(C)C)C(=O)N2CCc3c([nH]c4cc(CCC(=O)N(C)C)ccc34)[C@]12C -0.23%
Cc1c(NS(=O)(=O)c2ccc(Cl)c(C(=O)OC(C)C(=O)NCc3ccco3)c2)c(=O)n(-c2ccccc2)n1C (stereo not drawn) 5.59%
CC(C)(Oc1ccc(Cl)cc1)C(=O)NCC(c1ccco1)N1CCCCC1 (stereo not drawn) 1.39%
COc1ccccc1OCC(=O)NCc1ccco1 8.05%
COc1cccc(OC)c1C(=O)OCC(=O)NCc1ccco1 5.04%
COC(=O)CNC(=O)C(C)(C)Oc1ccc(Cl)cc1 -6.52%
O=C(COC(=O)Cc1ccc(Cl)c(Cl)c1)NCc1ccco1 7.25%
O=C(COC(=O)Cc1ccc(F)cc1)NCc1ccco1 -14.6%
CNC(=S)N1CCN(c2ccc(Cl)c(Cl)c2)CC1 1.98%
O=C1CSC(c2ccc(Cl)c(Cl)c2)N1c1nccs1 (stereo not drawn) 2.94%
CN(C)C(=O)c1ccc(NC(=O)CSc2nnc(-c3ccc4c(c3)OCO4)o2)cc1 1.62%
C/C(=N\Nc1ccc(F)cc1)c1ccc(N2CCOCC2)c(F)c1 6.07%
CC(=O)c1ccc(NC(=O)c2cnsn2)cc1 4.53%
CCN(CC)C(=O)[C@H]1C[C@H](CC(=O)NCCc2ccccn2)C(=O)N2CCc3c([nH]c4cc(CCC(=O)N(C)C)ccc34)[C@]12C 17.5%
CCNC(=S)N/N=C/c1c(C)nn(-c2cccc(Cl)c2)c1Cl 5.39%
CC(=O)C1=C(C)OC(N)=C(C#N)C1c1cc2cc(C)c(C)cc2nc1Cl (stereo not drawn) 9.71%
CC(=O)C1=C(C)OC(N)=C(C#N)C1c1cc2cccc(C)c2nc1Cl (stereo not drawn) -1.1%
COc1ccc2nc(NC(=O)C3CCN(C(=O)c4ccc(F)cc4)CC3)sc2c1 -12.6%
CCc1oc(C(=O)OC)cc1CSC(=N)N -0.44%
Cc1cc2ccccn2c1C(=O)c1nc(NCc2ccccc2)ncc1Cl -3.29%
COc1cccc(C(=O)OCC(=O)Nc2ccc3c(c2)OCCO3)c1 -5.71%
CSc1ncccc1C(=O)OCC(=O)NC(=O)NCCC(C)C -2.12%
O=C(NCC(c1cccs1)N1CCOCC1)c1ccc(Br)o1 (stereo not drawn) 22.6%
CC(=O)Nc1ccc(S(=O)(=O)Nc2nccs2)cc1 -1.8%
COc1ccc(-c2nnc(Nc3ccc(S(=O)(=O)Nc4nccs4)cc3)c3ccccc23)cc1 12.6%
COC(=O)[C@H](C)NC(=O)Nc1ccccc1C(F)(F)F 8.61%
CNC(=O)C12CCC(C)(c3nc4cc(C)c(C)cc4nc31)C2(C)C (stereo not drawn) 2.01%
CCOC(=O)C1CCN(Cc2cnc(Oc3ccc(C(C)(C)C)cc3)s2)CC1 28.3%
CCOC(=O)C1CCN(Cc2cnc(Oc3ccc(N)cc3)s2)CC1 3.48%
Cc1cc(CNC(=O)CCc2nnc(CCCCc3ccccc3)o2)nn1C -5.35%
Cc1ccc(-c2cc(Cc3ccc(N(C)C)cc3)c(=O)[nH]n2)cc1 -0.03%
CN(C)c1ccc(C(=O)c2ccc(O)cc2O)cc1 -0.42%
O=C(Nc1ccc(Cl)cc1)C(c1ccccc1)N(CCO)CCO (stereo not drawn) -1.42%
COC(=O)c1ccc(CSc2nnc(-c3ccccc3)n2C)o1 2.37%
O=C(O)c1ccc(S(=O)(=O)c2ccccc2C(=O)O)c([N+](=O)[O-])c1 -4.06%
O=C(O)c1ccc(C(=O)c2cc([N+](=O)[O-])cc([N+](=O)[O-])c2)cc1 -9.99%
Cc1cc(C(=O)Nc2ccccc2Cc2ccccc2)no1 -1.05%
CCOC(=O)c1c(NC(=O)c2cccs2)sc(C)c1CC -1.19%
Cc1sc(NC(=O)c2cccs2)c(C(=O)OC(C)C)c1C 2.47%
O=C(O)/C(=C/c1ccc(Cl)c([N+](=O)[O-])c1)c1ccc(S(=O)(=O)N2CCCCC2)s1 19.6%
COc1c(C)cc(C(=O)C2CCCN(C(=O)c3cc(C)nc(C)n3)C2)cc1C (stereo not drawn) -12.6%
CCc1cccc(NC(=O)CN(C)S(=O)(=O)c2cccc3cccnc23)c1 5.83%
COc1c(O)cc2c(c1O)C(=O)CC(c1ccccc1)O2 (stereo not drawn) 2.35%
COc1cc(O)c(CCO)c2c1C(=O)C[C@@H](C)O2 1.87%
O=C(NCc1cccnc1)c1ccc(CS(=O)(=O)Cc2ccc(Cl)cc2)o1 21.4%
CCc1cccc(NC(=O)C2CCN(S(=O)(=O)c3c(C)noc3C)CC2)c1 -1.11%
Cc1noc(C)c1S(=O)(=O)N1CCC(C(=O)NC2CCN(Cc3ccccc3)CC2)CC1 28.3%
CCCCn1c(SCC(=O)c2ccc(OCC)cc2)nc2cc(S(N)(=O)=O)ccc21 3.73%
CN1CC(=O)N(CC(=O)Nc2ccc(Cl)c(C(F)(F)F)c2)C1=O -5.66%
COc1ccc(NC(=O)CCCCCN2C(=O)CCC2=O)cc1Cl -2.09%
O[C@H]1C[C@H](c2ccccc2)N(CC2CCCCC2)C[C@@H]1n1cc(C2CC2)nn1 -3.24%
Cc1ccc(C)c(N(C(=O)Cn2nnc3ccccc32)C(C(=O)NCc2ccco2)c2ccncc2)c1 (stereo not drawn) -2.7%
Cc1ccccc1N(C(=O)Cn1nnc2ccccc21)C(C(=O)NCc1ccco1)c1ccncc1 (stereo not drawn) -7.73% and -2.99%
CC(C)Oc1ccc(N2CC(C(=O)Nc3ccccc3C(=O)NC3CC3)CC2=O)cc1 (stereo not drawn) -13%
Cc1ccc2[nH]c(=O)c(C3=NN(C(=O)CCC(=O)O)C(c4cccs4)C3)c(-c3ccccc3)c2c1 (stereo not drawn) 2.41%

From PubChem BioAssay AID1117319 (Southern Research Institute, 2015)
